Test [1] can be described thus: Quantitative High-Throughput drug screen in 47 multiple myeloma cell lines against the NCATS MIPE library collection: LP1_DSMZ cell viability assay (AID 1918982). Note: nearly all actives have a fitted effect of over 35% in size. The method, boiled down: (§1)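 Plated at 500 cells per well, myeloma lines received MIPE 4.0 compounds by pin tool. Following 48 h culture at 37 °C, CellTiter-Glo luminescence gave viability relative to DMSO and media-only controls.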

A short description of test [2]: Quantitative High-Throughput drug screen in 47 multiple myeloma cell lines against the NCATS MIPE library collection: KMS28PE_JCRB cell viability assay (AID 1918983). Note: nearly all actives have a fitted effect of over 35% in size. The method, boiled down: as §1
Test [3] can be described thus: Quantitative High-Throughput drug screen in 47 multiple myeloma cell lines against the NCATS MIPE library collection: KMS34_JCRB cell viability assay (AID 1918985). Note: nearly all actives have a fitted effect of over 40% in size. The method, boiled down: as §1
Test [4] is described as follows: Quantitative High-Throughput drug screen in 47 multiple myeloma cell lines against the NCATS MIPE library collection: XG1_PLB cell viability assay (AID 1919866). Note: nearly all actives have a fitted effect of over 35% in size. The method, boiled down: as §1
Test [5] is described as follows: Quantitative High-Throughput drug screen in 47 multiple myeloma cell lines against the NCATS MIPE library collection: VP6_DJ cell viability assay (AID 1919867). Note: nearly all actives have a fitted effect of over 40% in size. The method in brief:
as §1

Test [6] is described as follows: Quantitative High-Throughput drug screen in 47 multiple myeloma cell lines against the NCATS MIPE library collection: PE2_PLB cell viability assay (AID 1919869). Note: nearly all actives have a fitted effect of over 35% in size. The method in brief: as §1
A short description of test [7]: Quantitative High-Throughput drug screen in 47 multiple myeloma cell lines against the NCATS MIPE library collection: PCM6_Riken cell viability assay (AID 1919870). Note: nearly all actives have a fitted effect of over 30% in size. The method, boiled down: as §1
Test [8] is described as follows: Quantitative High-Throughput drug screen in 47 multiple myeloma cell lines against the NCATS MIPE library collection: RPMI8226_ATCC cell viability assay (AID 1919871). Note: nearly all actives have a fitted effect of over 30% in size. The method, boiled down:
as §1

Test [9] in a line: Quantitative High-Throughput drug screen in 47 multiple myeloma cell lines against the NCATS MIPE library collection: OPM2_DSMZ cell viability assay (AID 1919872). Note: nearly all actives have a fitted effect of over 30% in size. The method in brief: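 Viability readout: CellTiter-Glo luminescence following 5 min room-temperature incubation with reagent. Prior exposure: 48 h, 37C, humidified 5% CO2, 500 cells per well.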
A short description of test [10]: Quantitative High-Throughput drug screen in 47 multiple myeloma cell lines against the NCATS MIPE library collection: KMS11_JCRBsus cell viability assay (AID 1919873). Note: nearly all actives have a fitted effect of over 50% in size. The method, boiled down: as §1
The nature of test [11]: Quantitative High-Throughput drug screen in 47 multiple myeloma cell lines against the NCATS MIPE library collection: KMS28BM_JCRB cell viability assay (AID 1919874). Note: nearly all actives have a fitted effect of over 35% in size. The method, boiled down:
as §1

Test [12] can be described thus: Quantitative High-Throughput drug screen in 47 multiple myeloma cell lines against the NCATS MIPE library collection: L363_DSMZ cell viability assay (AID 1918984). Note: nearly all actives have a fitted effect of over 40% in size. The method in brief:
as §1

Test [13] can be described thus: Quantitative High-Throughput drug screen in 47 multiple myeloma cell lines against the NCATS MIPE library collection: OCIMY5_PLB cell viability assay (AID 1918988). Note: nearly all actives have a fitted effect of over 65% in size. The method in brief: as §1
Test [14] can be described thus: Quantitative High-Throughput drug screen in 47 multiple myeloma cell lines against the NCATS MIPE library collection: OPM1_PLB cell viability assay (AID 1918989). Note: nearly all actives have a fitted effect of over 40% in size. The method in brief: as §1
A short description of test [15]: Quantitative High-Throughput drug screen in 47 multiple myeloma cell lines against the NCATS MIPE library collection: SKMM1_PLB cell viability assay (AID 1919863). For viability: series mostly up to about 46 µM. Note: nearly all actives have a fitted effect of over 35% in size. The following applies: SKMM1 myeloma viability, CellTiter-Glo ATP, 48 h; viability: stronger effect = lower value. The method, boiled down:
as §1
Background: ATP-based viability assays read luminescence as a measure of living cells.

A short description of test [16]: Quantitative High-Throughput drug screen in 47 multiple myeloma cell lines against the NCATS MIPE library collection: XG6_PLB cell viability assay (AID 1919865). Note: nearly all actives have a fitted effect of over 40% in size. The method in brief: as §1
The nature of test [17]: Quantitative High-Throughput drug screen in 47 multiple myeloma cell lines against the NCATS MIPE library collection: OCIMY7_PLB cell viability assay (AID 1918987). Note: nearly all actives have a fitted effect of over 65% in size. The method, boiled down: as §1
Test [18] can be described thus: Quantitative High-Throughput drug screen in 47 multiple myeloma cell lines against the NCATS MIPE library collection: UTMC2_PLB cell viability assay (AID 1919868). Note: nearly all actives have a fitted effect of over 55% in size. The method, boiled down:
as §1

The nature of test [19]: Quantitative High-Throughput drug screen in 47 multiple myeloma cell lines against the NCATS MIPE library collection: U266_ATCC cell viability assay (AID 1919864). Note: nearly all actives have a fitted effect of over 35% in size. The method, boiled down: as §1

Records with an inconclusive call do not appear. A number with no mark means an inactive call. The source made the active and inactive calls. Calls come from the whole dose curve; as a rule, active = well fitted cell-killing curve with a large enough effect; inconclusive = small, poorly fitted or top-dose-only effect, or effect the other way; inactive = no such curve, though single readings can be large or run the other way.
Potency is the fitted concentration of half-maximal effect.

With `CCCCS(=N)(=O)CCC(N)C(=O)O` (stereo not drawn), the Potency entry in [1], in test [2], in [3], in test [6], in test [8] and in test [9] was “inactive” throughout. Further, the Potency entry in test [10] and in test [11] was “inactive” each time. Further, the Potency is 13.2 µM (active) in test [4], 7.43 µM (active) in test [5] and 18.7 µM (active) in test [7].

`CCC(=O)O[C@]1(C(=O)CCl)[C@@H](C)C[C@H]2[C@@H]3CCC4=CC(=O)C=C[C@]4(C)[C@@]3(F)[C@@H](O)C[C@@]21C`: the Potency result in [2], in test [3], in test [14], in test [16], in test [4] and in test [6] was “inactive” in each case. Besides, the Potency entry in test [7], in test [9] and in test [11] was “inactive” throughout. The Potency in test [12] is 0.0093 µM (active); in [13], 1.32 µM (active); in test [5] it was 0.0332 µM (active); in test [8] it was 0.0059 µM (active). For the same compound, in [15], the viability was 109%.

On to `CN1CCCC(n2nc(Cc3ccc(Cl)cc3)c3ccccc3c2=O)CC1` (stereo not drawn), for which the Potency in test [2] was 13.2 µM (active); in test [12] it was 9.35 µM (active); in test [3], 10.5 µM (active); in test [17], 1.18 µM (active); in [13] it was 1.18 µM (active); in [14], 2.64 µM (active). Besides, the Potency is 20.9 µM (active) in test [15]; 1.05 µM (active) in test [16]; 1.48 µM (active) in [4]; 1.48 µM (active) in test [5]; 1.87 µM (active) in [18]; 7.43 µM (active) in [6]. The Potency in test [7] is 3.32 µM (active); in test [10], 1.32 µM (active); in test [11] it was 0.372 µM (active).

Turning to `CC(C(=O)O)c1ccc2c(c1)CC(=O)c1ccccc1S2` (stereo not drawn), the Potency entry in test [1], in test [2], in test [14], in test [6], in [8] and in test [9] was “inactive” throughout.

Regarding `CC[C@H](C)C(=O)O[C@H]1C[C@@H](C)C=C2C=C[C@H](C)[C@H](CC[C@@H]3C[C@@H](O)CC(=O)O3)[C@H]21`, the Potency in test [1] was 20.9 µM (active); in test [17], 4.69 µM (active); in test [13] it was 16.6 µM (active); in test [14], 11.8 µM (active); in [10], 20.9 µM (active); in test [11], 23.5 µM (active). For the same compound, the Potency entry in test [12] was “inactive”.

As to `C[C@@H](CN1CC(=O)NC(=O)C1)N1CC(=O)NC(=O)C1`, the Potency entry in test [1], in test [3], in test [13], in test [19], in test [8] and in test [9] was “inactive” in each case. In addition, the Potency entry in test [10] was “inactive”. Further, the Potency in [12] is 2.96 µM (active); in [17], 2.35 µM (active); in [4] it was 14.8 µM (active); in [18], 2.96 µM (active). Further, in test [15], the viability is 130%.

As for `CCn1cc(C(=O)O)c(=O)c2cc(F)c(N3CCNCC3)cc21`, the Potency in test [2] is 2.96 µM (active). Moreover, the Potency result in [13], in [14], in test [16], in test [4], in [5] and in test [18] was “inactive” throughout. Also, the Potency result in test [6], in [7], in test [8], in [9], in [10] and in test [11] was “inactive” in each case.

In the case of `CCN(C)C(=O)Oc1cccc([C@H](C)N(C)C)c1`, the Potency entry in test [2], in test [3], in test [13], in [14], in test [4] and in test [6] was “inactive” each time. For the same compound, the Potency entry in [9], in [10] and in test [11] was “inactive” in each case.

As to `CC(C)(C)NC(=O)[C@H]1CC[C@H]2[C@@H]3CC[C@H]4NC(=O)C=C[C@]4(C)[C@H]3CC[C@]12C`, the Potency entry in test [2], in test [3], in test [8], in test [9], in test [10] and in test [11] was “inactive” in each case. The Potency in test [17] was 0.332 µM (active); in [13], 0.59 µM (active); in test [14], 2.64 µM (active); in [19], 0.743 µM (active); in test [16], 0.132 µM (active); in [4], 0.235 µM (active). Moreover, the Potency in [5] was 0.662 µM (active); in [18], 1.66 µM (active); in test [6] it was 1.32 µM (active); in [7] it was 0.59 µM (active). Also, the viability in [15] is 142%.

`O=C(O)c1ccc(-n2nc(-c3ccccc3O)nc2-c2ccccc2O)cc1`: the Potency result in [2] and in test [9] was “inactive” each time. Moreover, the values for the Potency in test [14], in [16] and in [5] were 23.5 µM (active), 20.9 µM (active) and 16.6 µM (active), respectively.

On to `O=C(NCC1CN(c2ccc(N3CCOCC3=O)cc2)C(=O)O1)c1ccc(Cl)s1` (stereo not drawn), for which the Potency result in test [2], in test [3], in [17], in test [14], in [16] and in [4] was “inactive” throughout. The Potency result in test [18], in test [6], in [8], in test [9] and in test [11] was “inactive” each time. Besides, the viability in test [15] is 135%.

As for `NC(N)=NC(N)=NCCc1ccccc1`, the Potency was 5.26 µM (active) in [2]; 14.8 µM (active) in test [12]; 1.66 µM (active) in test [3]; 13.2 µM (active) in [13]; 20.9 µM (active) in test [14]; 7.43 µM (active) in test [4]. Besides, the Potency in [5] was 10.5 µM (active); in [6] it was 16.6 µM (active); in test [8], 20.9 µM (active); in test [11], 7.43 µM (active).

With `O=C(O)C1CCCN(CCC=C(c2ccccc2)c2ccccc2)C1` (stereo not drawn), the Potency entry in test [2], in test [3], in [17], in [13], in test [14] and in test [16] was “inactive” throughout. Besides, the Potency result in test [4], in test [6], in test [7], in test [8], in test [9] and in test [10] was “inactive” throughout. Moreover, the Potency result in [11] was “inactive”. Further, the viability in test [15] is 122%.

Regarding `CCN(CC)CC#CCOC(=O)C(O)(c1ccccc1)C1CCCCC1` (stereo not drawn), the Potency result in test [2], in test [3], in test [16], in test [4], in test [18] and in test [6] was “inactive” throughout. For the same compound, the Potency result in test [9] was “inactive”.

On to `O=C(O)c1cn(C2CC2)c2cc(N3CCNCC3)c(F)cc2c1=O`, for which the Potency entry in [2], in [3], in test [14], in test [19], in test [16] and in [4] was “inactive” in each case. Also, the Potency result in test [5], in test [6], in test [8], in test [9], in test [10] and in test [11] was “inactive” in each case. In [15], the viability was 166%.

Regarding `CO[C@@]12[C@H](COC(N)=O)C3=C(C(=O)C(C)=C(N)C3=O)N1C[C@@H]1N[C@@H]12`, the Potency was 23.5 µM (active) in test [2]; 26.4 µM (active) in test [3]; 18.7 µM (active) in test [17]; 26.4 µM (active) in test [13]; 26.4 µM (active) in test [14]; 20.9 µM (active) in test [15]. Also, the Potency in test [4] is 20.9 µM (active); in test [5] it was 20.9 µM (active); in [6] it was 20.9 µM (active); in test [9], 26.4 µM (active); in [10], 2.96 µM (active); in test [11] it was 6.62 µM (active).

Turning to `CC(=O)[C@H]1CC[C@H]2[C@@H]3CCC4=CC(=O)CC[C@]4(C)[C@H]3CC[C@]12C`, the Potency entry in [2] and in test [3] was “inactive” each time. Further, the Potency in [14] was 8.33 µM (active); in [5], 7.43 µM (active); in test [10] it was 18.7 µM (active); in test [11], 16.6 µM (active).

As a reminder, the viability is a read-out of living cells in per cent, often relative to untreated cells.

These data come from PubChem BioAssay (NCATS).
